Source: PubChem
Pf Dd2 inh – blocks in vitro growth of P. falciparum Dd2; P. falciparum Dd2 growth, SYBR Green, 72 h; Potency, µM (titrated, usually from 28.9 µM), for inactives: at the highest dose activity, negative = inhibition, actives largely listed as inhibitors; 4.3% of 120,000 active; active = well fitted inhibition curve with a large enough effect;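 also: plate controls were DMSO vehicle for no effect and reference drug for full effect; nearly all actives have a fitted effect of over 65% in size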
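Readout: SYBR Green fluorescence, 485 nm excitation, 535 nm emission, after ~16 h lysis at 37C. Before that, Dd2-infected red cells (2.5% hematocrit) grew 72 h with compound, 29 uM top final concentration.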
* marks the source's active call; other numbers are inactive results; i = inactive; [ ] = another dose, or the depositor's remark. The sample as a whole holds a higher share of hits than the screen did. Potency is read from the fitted curve at half-maximal effect.

SMILES	Pf Dd2 inh
CCc1ccccc1NC(=O)Nc1cccc(-c2ccc(N3CCOCC3)nn2)c1	-23.8%
CSc1cccc(NC(=O)Nc2cccc(-c3ccc(N4CCCC4)nn3)c2)c1	-0.1%
Cc1nc2c(c(=O)[nH]1)CCN(C(=O)C1(C)CCc3c(C)c(O)c(C)c(C)c3O1)C2 (stereo not given)	-20.1%
COc1ccccc1CNC(=O)c1ccc(Cn2c(SCc3ccccc3)nc3cccnc32)cc1	8.91µM*
Cc1ccccc1C(=O)NC1CCN(c2cc(-c3ccc(Cl)cc3)[nH]n2)CC1	i
COc1ccc(Nc2cc(C(=O)NCCCN3CCN(c4ccccc4F)CC3)c3ccccc3n2)c(OC)c1	10µM*
Cc1cn2nnc(C(=O)NCCC3=CCCCC3)c2c(=O)[nH]1	10µM*
COc1ccccc1CNC(=O)c1ccc2c(c1)N(C)C1CCCCN1C2=O (stereo not given)	i
CCn1cc(CN(CCOC)Cc2cccs2)ccc1=O	-9.0%
CCOc1ccccc1C(=O)N1C[C@@H](CO)[C@H](c2nc(C3CC3)no2)C1	-25.7%
COc1cccc(CC(=O)Nc2ccc3c(N4CCCCC4)ncnc3c2)c1	11.2µM*
Cc1ccc(Oc2c(C(F)(F)F)oc3c(CN4CCC(C)CC4)c(O)ccc3c2=O)cc1	1µM*
CCc1ccc2oc(C(=O)NCC(c3ccc(OC)cc3)N3CCCCC3)c(C)c2c1 (stereo not given)	10µM*
CNC(=O)[C@@H](c1ccccc1F)N1CCC[C@H]1C(=O)NCC(C)C	5.1%[44.1 µM]
COc1nc2nc(CCc3ccccc3)n(C)c2cc1Nc1ccncn1	-11.8%[44.1 µM]
CCN(CC)c1ncccc1CNC(=O)c1coc2c1C(=O)CCC2	-22.1%
CCOC(=O)c1c(C)sc(-c2c(-c3cc(C)ccc3C)[nH]c3c2c(=O)n(C)c(=O)n3C)c1O	10µM*
Cc1cccc2nnc(N3CCCN(C(=O)c4ccccc4Cl)CC3)n12	i
O=C(CCNc1c(-c2cccc(F)c2)nc2cnccn12)N1CCCC1	i
O=C(NC1CCCC1)N1CCCCC1c1nc(-c2cnccn2)n[nH]1 (stereo not given)	3.5%
Cc1cnc(C)c(-c2cc(O)c3c(c2)CN(C(=O)c2ccncn2)CCO3)n1	-14.3%
Cc1[nH]c2ccccc2c1C1(O)C(=O)N(Cc2ccccc2)c2ccc(Cl)cc21 (stereo not given)	10µM*
O=C(NC1CCCCC1)[C@H]1CN2CCC1C[C@@H]2Cn1cc(COc2ccccc2)nn1 (stereo not given in full)	0.8%[44.1 µM]
CC1=C[C@@H](CNC(=O)CCCC(=O)O)[C@H](C(C)C)C[C@H]1Cc1nc2ccc(Cl)cc2[nH]1	-5.5%
Cc1ccc(C(=O)N2CCN(c3cc(C(F)(F)F)nc(C)n3)CC2)cc1	-8.3%
SMILES	Pf Dd2 inh
COc1ccc(NC2CCCN(C(=O)c3ccc(S(N)(=O)=O)cc3)C2)cc1 (stereo not given)	-5.8%
CC1(c2ccccc2)N(Cc2ccccc2F)C(=O)OC12CCN(C(=O)c1cnccn1)CC2 (stereo not given)	i
COc1ccc(-c2ccc3c(c2)C(=O)N2CC[C@H](NC(=O)CSC)[C@H]2C(=O)N3)cc1	i
Cc1ccc(-c2cc(C(=O)Oc3ccccc3)c3cccc(C)c3n2)cc1	-10.3%
COCCN1CCC(N2CCN(C(=O)Cc3cccc(C)c3)CC2)C1=O (stereo not given)	0.2%
Cc1ncc(CC(=O)N2CCC3(CC2)CC(C(=O)O)N(C)C3)c(=O)[nH]1 (stereo not given)	-14.8%
CCOc1ccc(CN2C(=O)c3ccccc3Sc3ccc(C(=O)NCCc4ccccc4)cc32)cc1	-18.4%
CO[C@H]1C(=O)N(C(C)C)[C@H]1C1CCN(C(=O)CCc2nc3ccccc3s2)CC1	-19.2%
CCc1ccc2ncc(C(=O)c3ccc(C)c(C)c3)c(N3CCC(C(N)=O)CC3)c2c1	-34.3%
Cc1cccc(NC(=O)C(=O)NCC(c2cccnc2)N2CCN(Cc3ccccc3)CC2)c1 (stereo not given)	7.94µM*
O=C1CO[C@H]2CCN(Cc3ccncc3)CC[C@@H]2N1Cc1ccccc1	i
COc1cccc(NC(=O)NC[C@@H]2C=C(C)[C@H](CC(=O)N3CCN(c4ccccn4)CC3)C[C@H]2C(C)C)c1	12.6µM*
CSc1cccc(NC(=O)Cn2ccn3nc4c(c3c2=O)CCCC4)c1	-5.2%
COc1cccc(C(=O)N2CCC3(CC2)NC(=O)N(c2ccccc2)N3)c1	i
CN(C)CCCn1ccnc1C1CCCN(S(=O)(=O)N2CCCC2)C1 (stereo not given)	-3.5%
CCOC(=O)c1ccc2c(c1)N(CC(=O)Nc1cc(F)ccc1F)C(=O)c1ccccc1S2	-25.8%
COc1cccc(N2C(=O)NC(=NC3CCCC3)C23CCN(Cc2ccc(F)cc2)C3)c1 (stereo not given)	12.6µM*
CC(=O)NC1CC2(CCN(C(=O)CCCN(C)C)CC2)c2ccccc21 (stereo not given)	20.2%
COc1cccc(N2C(=O)NC(=NC3CCCC3)C23CCCN(C(=O)c2ccc(C)cc2)C3)c1 (stereo not given)	20.2%
COc1ccc(-c2noc([C@@H](C)N(C)C)c2C(=O)O)cc1	12.5%[44.1 µM]
COc1ccc(NC(=O)O[C@@H]2CO[C@H]3[C@@H]2OC[C@@H]3NS(=O)(=O)c2ccccc2C#N)cc1	i
O=C(c1ccncc1)N1CCN(C2CCNCC2)C(=O)C1	45.9%
Cc1ccc(S(=O)(=O)c2nc(-c3cccs3)oc2SC(C)C)cc1	-9.4%
c1cc(CN2CC[C@H]3CNC[C@H]32)cc(OCCCCN2CCCCC2)c1	-12.1%
Cc1ccc2c(CNC3CCCC3)c(C(=O)O)n(Cc3ccc(F)cc3)c2c1	-3.5%
SMILES	Pf Dd2 inh
COc1ccc([C@H]2C[C@@H](O)[C@@H](O)[C@@H]2NCc2ccccc2)cc1	-0.6%[44.1 µM]
COc1ccc(-c2nc(C(C)C)nc3c2CCN(C(=O)c2ccccc2)CC3)cc1	-17.4%
COc1cccc(CNC(=O)C2CCN(C(=O)c3ncn4c3COC(c3ccc(C)cc3)C4)CC2)c1 (stereo not given)	i
COc1cccc(NC(=O)[C@@H]2C[C@@H](c3ccc(F)cc3)N([S+](=O)([O-])c3cccnc3)C2)c1	i
COC(=O)[C@]1(C)N[C@H](c2cccnc2N2CCOCC2)[C@@H]2C(=O)N(C)C(=O)[C@@H]21	11.1%
CCC(=O)N1CCC(Cc2ncc(C)n2C2CC2)C1 (stereo not given)	i
N#Cc1ccccc1CN1CCC(Cc2nncn2-c2ccccc2)CC1	-12.0%
Cc1noc(-c2cn(C3CCN(C(=O)C4(c5ccccc5)CC4)CC3)nn2)n1	12.0%
CCc1ccc(NC(=O)c2ccc(CN3C(=O)NC4(CCOCC4)C3=O)cc2)cc1	i
CC(=O)NCC(=O)N1Cc2ccccc2CC2(CCCN2C)C1 (stereo not given)	22.4%
CC(C)CCNC(=O)c1cc2n(n1)CC(c1ccc3c(c1)OCO3)OC2 (stereo not given)	-12.7%
O=C(CCc1conc1-c1cccc(F)c1)NC1CCCCCC1	-12.8%
Cc1ccc(C)c(C(=O)c2c(N)c(-c3nc(-c4ccc5c(c4)OCO5)cs3)c3ccccn23)c1	8.91µM*
CN1CCCC2(C1)CN(Cc1cccnc1)c1ccc(C(=O)NCc3cccs3)cc12 (stereo not given)	-7.6%[44.1 µM]
Cc1nc(-c2ccc(N(C)C)cc2)cc([C@H]2CN3CC[C@H]2C[C@@H]3CNC(=O)NC(C)C)n1	i
